# Results filed as inconclusive are left out. Entries that show only a call come without a potency. Calls of active or inactive are those of the source. The call rests on the fitted dose curve; in most records, active means well fitted curve in the direction sought with a large enough effect; inconclusive means small, poorly fitted or top-dose-only effect, or another doubt; inactive means no such curve, though single readings can be large; an effect the other way counts as inactive or inconclusive.
# Target: Cytochrome P450 2C9 (Homo sapiens) (UniProt P11712)
# Assay: qHTS Assay for Inhibitors and Substrates of Cytochrome P450 2C9 (AID 883); further: nearly all actives have a fitted effect of over 60% in size
# Conditions: recombinant CYP2C9, luciferin-H luminescence, 60 min; series mostly up to 57.1 µM
# Procedure, shortened: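 Signal: luciferase luminescence reporting luciferin produced by CYP2C9. Conditions: 10nM enzyme, Luciferin-H 100uM at KM, 25mM KPO4, 37C, 60 min NADPH-driven reaction. Reference: 57uM sulphaphenazole as 100% inhibition.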
# Potency means the concentration at half of the fitted maximal effect.
# Chain of Cytochrome P450 2C9 (Homo sapiens) (P11712 whole entry, looked up): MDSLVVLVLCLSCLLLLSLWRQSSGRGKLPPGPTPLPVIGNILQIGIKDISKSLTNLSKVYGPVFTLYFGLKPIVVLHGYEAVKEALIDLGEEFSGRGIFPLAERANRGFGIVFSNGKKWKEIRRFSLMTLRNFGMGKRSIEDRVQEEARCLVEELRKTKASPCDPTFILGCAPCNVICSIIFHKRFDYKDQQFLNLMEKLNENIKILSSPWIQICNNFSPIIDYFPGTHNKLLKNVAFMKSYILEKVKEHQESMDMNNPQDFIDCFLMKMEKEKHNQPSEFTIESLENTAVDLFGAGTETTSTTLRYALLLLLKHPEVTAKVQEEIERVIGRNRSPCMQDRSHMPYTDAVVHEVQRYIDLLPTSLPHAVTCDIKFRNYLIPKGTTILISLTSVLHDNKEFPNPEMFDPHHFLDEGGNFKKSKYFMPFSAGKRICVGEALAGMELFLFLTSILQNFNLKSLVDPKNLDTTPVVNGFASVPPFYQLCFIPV
row,SMILES,Potency
1,COC(=O)N1CCC[C@@]2(CCN(c3ccncc3)C2)C1,inactive
2,O=S(=O)(c1ccccc1)N1CCC2(CCN(C(c3ccccc3)c3ccccc3)CC2)CC1,501 nM (active)
3,CS(=O)(=O)N1CCC2(CCN(c3ccccc3)CC2)CC1,inactive
4,CC(C)NC(=O)N1CC[C@@]2(CCCN(C(=O)Oc3ccccc3)C2)C1,inactive
5,COc1ccccc1CN1CC[C@@]2(CCCN(C(=O)c3c(C)noc3C)C2)C1,inactive
6,COc1ccc(C(=O)N2CCC3(CCCN(Cc4ccncc4)C3)CC2)cc1,3160 nM (active)
7,O=C(c1cc(C(F)(F)F)cc(C(F)(F)F)c1)N1CCC[C@@]2(CCN(Cc3ccncc3)C2)C1,79.4 nM (active)
8,O=C(c1csnn1)N1CCC2(CC1)CN(c1ccncc1)C2,2510 nM (active)
9,CC(=O)N1CCC2(CC1)CN(c1ccncc1)C2,inactive

# Target: Cytochrome P450 3A4 (Homo sapiens) (UniProt P08684)
# Assay: qHTS Assay for Inhibitors and Substrates of Cytochrome P450 3A4 (AID 884); further: nearly all actives have a fitted effect of over 50% in size
# Conditions: recombinant CYP3A4, Luciferin-PPXE luminescence; series mostly up to 57.1 µM
# Procedure, shortened: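 Luminescent readout of luciferin produced by CYP3A4 (20 nM) dealkylation of Luciferin-PPXE, 25 uM (its KM). NADPH-driven reaction ran 60 min at RT after 10 min compound preincubation; data scaled to 57 uM ketoconazole as 100% inhibition.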
# Chain of Cytochrome P450 3A4 (Homo sapiens) (P08684 whole entry, looked up): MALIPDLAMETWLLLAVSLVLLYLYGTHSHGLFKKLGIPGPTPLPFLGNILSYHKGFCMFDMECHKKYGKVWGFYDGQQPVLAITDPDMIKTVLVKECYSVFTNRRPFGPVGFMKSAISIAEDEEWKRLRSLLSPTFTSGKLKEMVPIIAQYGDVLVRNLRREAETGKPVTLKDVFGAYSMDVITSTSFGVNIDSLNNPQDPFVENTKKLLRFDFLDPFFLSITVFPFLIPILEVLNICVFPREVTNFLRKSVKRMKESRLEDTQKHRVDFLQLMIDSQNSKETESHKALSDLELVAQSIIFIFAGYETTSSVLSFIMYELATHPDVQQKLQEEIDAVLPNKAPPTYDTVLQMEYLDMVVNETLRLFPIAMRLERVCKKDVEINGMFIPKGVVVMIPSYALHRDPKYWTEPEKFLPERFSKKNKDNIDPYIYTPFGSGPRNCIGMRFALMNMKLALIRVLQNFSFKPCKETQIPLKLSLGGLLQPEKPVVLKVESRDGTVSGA
row,SMILES,Potency
1,COC(=O)N1CCC[C@@]2(CCN(c3ccncc3)C2)C1,3980 nM (active)
2,O=S(=O)(c1ccccc1)N1CCC2(CCN(C(c3ccccc3)c3ccccc3)CC2)CC1,inactive
3,CC(C)NC(=O)N1CC[C@@]2(CCCN(C(=O)Oc3ccccc3)C2)C1,inactive
4,COc1ccccc1CN1CC[C@@]2(CCCN(C(=O)c3c(C)noc3C)C2)C1,1580 nM (active)
5,COc1ccc(C(=O)N2CCC3(CCCN(Cc4ccncc4)C3)CC2)cc1,7940 nM (active)
6,O=C(c1cc(C(F)(F)F)cc(C(F)(F)F)c1)N1CCC[C@@]2(CCN(Cc3ccncc3)C2)C1,501 nM (active)

# Target: Cytochrome P450 3A4 (Homo sapiens) (UniProt P08684)
# Assay: qHTS Assay for Activators of Cytochrome P450 3A4 (AID 885); further: nearly all actives have a fitted effect of over 65% in size
# Conditions: recombinant CYP3A4, Luciferin-PPXE luminescence, 60 min; series mostly up to 57.1 µM
# Procedure, shortened: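 Human CYP3A4 dealkylates Luciferin-PPXE to luciferin, which luciferase detection converts to light. Substrate was at its KM (25uM), buffer 200mM KPO4, reaction 60 min at RT.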
row,SMILES,Potency
1,COC(=O)N1CCC[C@@]2(CCN(c3ccncc3)C2)C1,inactive
2,O=S(=O)(c1ccccc1)N1CCC2(CCN(C(c3ccccc3)c3ccccc3)CC2)CC1,12600 nM (active)
3,COc1ccccc1CN1CC[C@@]2(CCCN(C(=O)c3c(C)noc3C)C2)C1,inactive
4,O=C(c1cc(C(F)(F)F)cc(C(F)(F)F)c1)N1CCC[C@@]2(CCN(Cc3ccncc3)C2)C1,inactive

# Target: Cytochrome P450 2D6 (Homo sapiens) (UniProt P10635)
# Assay: qHTS Assay for Inhibitors and Substrates of Cytochrome P450 2D6 (AID 891); further: nearly all actives have a fitted effect of over 60% in size
# Conditions: recombinant CYP2D6, luciferin-ME EGE luminescence; series mostly up to 57.1 µM
# Procedure, shortened: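 Luminescent read-out of luciferin formed by 5 nM human CYP2D6 demethylating 30 uM Luciferin-ME EGE (Km level) over 60 min at room temperature after NADPH regeneration addition. Data normalized to full inhibition by 1.43 uM quinidine.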
# Chain of Cytochrome P450 2D6 (Homo sapiens) (P10635 whole entry, looked up): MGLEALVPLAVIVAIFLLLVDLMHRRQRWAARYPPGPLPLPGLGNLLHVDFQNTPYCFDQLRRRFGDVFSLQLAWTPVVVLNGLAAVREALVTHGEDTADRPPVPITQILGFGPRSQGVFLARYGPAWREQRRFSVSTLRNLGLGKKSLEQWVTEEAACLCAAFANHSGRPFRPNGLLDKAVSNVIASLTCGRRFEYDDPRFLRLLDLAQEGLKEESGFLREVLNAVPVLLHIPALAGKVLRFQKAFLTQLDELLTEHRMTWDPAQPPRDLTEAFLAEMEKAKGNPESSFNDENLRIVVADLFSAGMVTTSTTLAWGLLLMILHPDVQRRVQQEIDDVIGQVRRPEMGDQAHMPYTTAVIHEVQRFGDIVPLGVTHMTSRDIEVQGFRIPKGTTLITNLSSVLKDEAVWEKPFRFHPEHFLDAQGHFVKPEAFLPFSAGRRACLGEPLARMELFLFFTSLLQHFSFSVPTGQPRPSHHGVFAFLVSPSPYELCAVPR
row,SMILES,Potency
1,COC(=O)N1CCC[C@@]2(CCN(c3ccncc3)C2)C1,inactive
2,CC(C)NC(=O)N1CC[C@@]2(CCCN(C(=O)Oc3ccccc3)C2)C1,inactive
3,O=C(c1cc(C(F)(F)F)cc(C(F)(F)F)c1)N1CCC[C@@]2(CCN(Cc3ccncc3)C2)C1,5010 nM (active)

# Reference: PubChem BioAssay (NCATS)
